# Screening results deposited in PubChem by several laboratories.
# HSF1 activator: increases HSF-1 driven luciferase reporter signal. activation, % at 9 µM. AID 504408. NIH3T3-HGL HSF-1 luciferase reporter, MG132, 8 h; 100% = twice DMSO control signal. 300,000 compounds, 1.7% hits;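 active means mean replicate activation of at least 50% with a set share of replicates each reaching 50%; inconclusive means only one of those two conditions met; inactive means mean below 50% and too few replicates reaching it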;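 further: 0% = median of the neutral control wells and 100% = twice that signal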
# HSF1 inh: HSF1 inhibition. NIH3T3-HGL HSE-luciferase, MG132-induced, luminescence 8 h; active compounds read low. activity change, negative = inhibition, % at 7.5 µM (by protocol). 300,000 compounds, 0.77% hits. AID 2098;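 active means more than half of replicate wells show activity change below -50%, luminescence cut by over half; inconclusive means some wells, but at most half, below -50%; inactive means no replicate well below -50%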;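 further: luciferase reports HSF-1 transcriptional activity via heat shock element; 0% = median of DMSO wells and -100% = zero luminescence signal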
# esBAF inh: SWI/SNF esBAF complex inhibition; mouse ES cells, Bmi1-luciferase knock-in reporter, 24 h; 100% = twice the neutral-well signal; 350,000 compounds, 2% hits; AID 602393; reporter increase, % at 12.5 µM; in the data active means activation above about 40%; inconclusive means no clear call, values can overlap the other calls;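 further: 0% = median of the plate's neutral control wells and 100% = double that signal; a rise in the Bmi1 reporter signal indicates esBAF inhibition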
# Wnt act: activates Wnt/beta-catenin signaling in a reporter cell assay. activator, plate reader. 300,000 compounds, 1.2% hits. activation, % at 9.35 µM; in the data active means activation above about 30%, passing the limit was not always enough; inconclusive means no clear call, values can overlap the other calls;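 further: 0% = neutral control wells and 100% = positive control wells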
# SMARCA2 act: activators of SMARCA2 function. MG213 cells, MMTV-luciferase reporter, dexamethasone, overnight. activation, % at 9.1 µM. 370,000 compounds, 1% hits. AID 652017; in the data active means activation above about 7.8%;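 further: 0% = vehicle wells and 100% = reference activator wells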
# MITF act: increases MITF-driven TRPM1 promoter luciferase signal; SK-MEL-5 TRPM1-promoter luciferase, 24 h; % of positive control, neutral wells = 0; activation, % at 12.5 µM; 300,000 compounds, 0.75% hits; AID 588334;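 active means mean activation of at least 80% with every replicate also reaching 80%; inconclusive means mean reaches 80% but some replicate falls short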;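 further: 0% = neutral control wells and 100% = parthenolide positive control wells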
# The depositor's hits bear a star; ? = inconclusive; . = no result given. Compounds with a hit are over-represented: about 4.3% of the library has one in this group of screens.
SMILES,HSF1 activator,HSF1 inh,esBAF inh,Wnt act,SMARCA2 act,MITF act
Cc1ccc(-c2cnc(-c3ccncc3)o2)cc1,35,25,45*,.,6,40
CO[C@H]1CC[C@@H]2CCN(C)C(=O)C[C@@H](c3ccccc3)CN(C)C(=O)c3cc(C#N)ccc3OC[C@@H]1O2,.,.,0,.,.,.
CCOc1ccc(/C=C(\C#N)C(=O)c2c(C)[nH]c3ccccc23)cc1OC,11,0,.,0,-2,-4
COCc1cc(=O)[nH]c(Nc2nc3ccc(C)cc3o2)n1,210*,171,.,.,3,-6
CCCOc1ccc(-c2cc(C(=O)NCC3CCCO3)c3ccccc3n2)cc1 (stereo not given),24,3,23*,5,-5,22
CCc1nnc(NC(=O)C23CC4CC(CC(C4)C2)C3)s1,-15,0,56*,17,3,70
c1cncc(C2Nc3ccccc3-c3nc4ccccc4n32)c1 (stereo not given),35,16,59*,7,1,14
COc1cc(CNc2ccc3[nH]c(=O)[nH]c3c2)ccc1OCc1ccc(Cl)cc1,83*,58,55*,11,-4,.
Cc1cc(N2CCN(c3ccc(F)cc3)CC2)nc2cc(O)ccc12,-64,-55*,2,-1,1,.
Cc1cc2oc(C(=O)Nc3cccnc3)c(C)c2cc1C,6,3,78*,10,2,77
C[C@@H]1CN([C@H](C)CO)C(=O)c2cc(NC(=O)C3CC3)ccc2O[C@H]1CN(C)C(=O)Nc1cccc2ccccc12,.,.,0,.,.,.
COc1ccc(C(=S)Nc2ccc(C)cc2)cc1,63*,30,.,.,4,109*
CCOC(=O)Cc1nc2ccccc2[nH]1,-6,5,10,.,-4,-13
CC(C)(C)C(=O)NC(=S)N1CCc2ccccc21,0,-1,-3,-2,2,-17
COc1cccc(C(=O)Nc2nc(C)cs2)c1,6,6,0,44*,5,38
O=S(=O)(Nc1cccc(-n2cnnn2)c1)c1cc(Cl)ccc1Cl,-91,-88*,-3,0,-3,-7
Oc1c(C=Nc2cccnc2)sc2ccccc12,17,13,.,.,7.9*,8
CCN1CCN(C(=O)c2cc(COc3ccc(C(C)=O)cc3OC)on2)CC1,46,29,71*,38*,4,75
Cc1ccc2c(c1)COc1c3ccc(C(=O)NCCO)cc3nn1-2,-45,-27,62*,52*,6,102*
C[C@@H]1CN([C@H](C)CO)C(=O)c2cc(C#CC3CCCC3)cnc2O[C@H]1CN(C)S(=O)(=O)c1cccc(F)c1,.,.,8,.,.,.
O=C(NC(=S)NC1CCCCCC1)c1cncc(Br)c1,21,8,.,37*,3,95*
Cn1c(=NC(=O)COc2ccccc2)sc2cccc(F)c21,27,11,57*,-2,3,63
COc1ccc(C(=O)OCC(=O)c2c[nH]c3ccccc23)c(OC)c1,.,.,75*,36*,3,69
O=C(N=C1N=C2C=CC(Br)=CN2Cc2ccccc21)c1ccc([N+](=O)[O-])cc1[N+](=O)[O-],41,23,.,56*,3,39
CC(C)(C)c1ccc(NC(=O)Nc2ccc(F)cc2)cc1,57*,30,.,-3,-1,65
SMILES,HSF1 activator,HSF1 inh,esBAF inh,Wnt act,SMARCA2 act,MITF act
COCC1CCN(C(=O)c2cc(COc3cc(C)c(Cl)c(C)c3)on2)C1 (stereo not given),25,20,64*,20,3,73
Brc1cccc(-c2nc3ccc(Br)cn3c2Cc2ccsc2)c1,.,.,63*,2,1,.
COc1cc2c3c(c1OC)C1(C=CC(=O)C=C1)CC3N(C(=O)CCC(=O)O)CC2 (stereo not given),-3,-4,0,2,-1,-5
Cc1ccc(NC(=O)C2CCCC2)c(Br)c1,9,10,12,2,-5,.
COc1ccc(C(=O)c2c[nH]c(C(=O)NCc3ccco3)c2)cc1,-2,8,15,-1,2,5
COc1ccc2c(c1)Cc1sc(NC(=O)c3cccs3)nc1-2,24,3,83*,.,0,48
COc1ccc(S(=O)(=O)N(C)C[C@@H]2Oc3ccc(NC(=O)C4CC4)cc3CC(=O)N([C@H](C)CO)C[C@H]2C)cc1,.,.,-1,.,.,.
O=C(C[C@H]1CC[C@@H](NC(=O)Nc2ccc(C(F)(F)F)cc2)[C@H](CO)O1)NCc1ccccn1,.,.,2,.,.,.
CC(C)CNC(=O)C1CCN(Cc2ccc(OCc3ccccc3)cc2)CC1,-71,-61*,21,.,2,?
COc1cccc(NC(=O)N2CCc3nc(Nc4cc(Cl)cc(Cl)c4)ncc3C2)c1,.,.,0,1,-3,.
CCc1ccn2cc(-c3ccc4c(c3)OCO4)nc2c1,-32,-31,.,-5,-5,.
COCc1cn(CC[C@@H]2CC[C@H](NC(=O)c3ccc(F)cc3)[C@@H](CO)O2)nn1,.,.,-1,.,.,.
Cc1noc(C)c1NC(=O)N[C@H]1CC[C@H](CCNC(=O)C2CC2)O[C@@H]1CO,.,.,-9,.,.,.
O=C(Nc1ccc(N2CCCC2)c(Cl)c1)c1cccs1,82*,57,27,?,7,62
Cc1ccc(S(=O)(=O)N2CCCC(C(=O)Nc3ccc(NC(=O)c4ccccn4)cc3)C2)cc1 (stereo not given),-17,-7,26,60*,3,37
C[C@@H]1CN([C@@H](C)CO)C(=O)Cc2cc(NC(=O)NC3CCCCC3)ccc2O[C@H]1CN(C)S(=O)(=O)c1ccccc1,.,.,-8,.,.,.
O=C(Nc1ccc(-c2nc3cc(NC(=O)c4cccs4)ccc3o2)cc1)c1cccs1,5,-5,2,.,-2,-75
COCCn1c(SCC(=O)NCCc2ccccc2)nnc1-c1ccco1,55*,27,-2,-3,-3,-6
CO[C@H]1CC[C@H]2CCN(C)C(=O)[C@H](C)[C@H](OC)CN(C)C(=O)c3cc(C#N)ccc3OC[C@@H]1O2,.,.,4,.,.,.
